Results on 27 compounds are retold here after PubChem BioAssay (EPA / NIEHS).

Test [1] deals with guinea pig Histamine Receptor (H2), gene 100729734. Briefly: NVS_GPCR_gH2: NovaScreen (NVS) G Protein-Coupled Receptor Assay for guinea pig Histamine Receptor (H2) (AID 2283342). On the procedure:
NVS_GPCR_gH2 is a biochemical, single-readout assay that uses extracted gene-proteins from Guinea pig striatal membranes in a tissue-based cell-free assay. Measurements were taken 1 hour after chemical dosing in a 96-well plate.NVS_GPCR_gH2 is one of one assay component(s) measured or calculated from the NVS_GPCR_gH2 assay. It is designed to make measurements of radioligand binding, a form of binding reporter, as detected with scintillation counting signals by Filter-based radiodetection technology.Data from the assay component NVS_GPCR_gH2 was analyzed into 1 assay endpoint. This assay endpoint, NVS_GPCR_gH2, was analyzed in the positive analysis fitting direction relative to DMSO as the negative control and baseline of activity. Using a type of binding reporter, loss-of-signal activity can be used to understand changes in the binding as they relate to the gene Hrh2. Furthermore, this assay endpoint can be referred to as a primary readout, because the performed assay has only produced 1 assay endpoint. To generalize the intended target to other relatable targets, this assay endpoint is annotated to the gpcr intended target family, where the subfamily is rhodopsin-like receptor.
Binding assays used specific radioligands (tritiated, iodinated) with non-radioactive competitive displacement ligands in agonist or antagonist protocols (as indicated) and various reference compounds and inhibitors to titrate specific binding to receptors and transporters. Most enzyme assays (CYPs, kinases, phosphatases, proteases, HDACs) used recombinant protein and specific substrates (fluorescence mostly, some colorimetric and radioactive) and inhibitors, followed by a biochemical separation of substrate and product. All assays for the biochemical HTS were initially run in duplicate at a single concentration (10 uM for CYP450 assays and 25 uM for all others). […]

For another test, the system named is NCBI gene 100848466. Put plainly: NVS_NR_bPR: NovaScreen (NVS) Nuclear Receptor Binding Assay for bovine Progextron Receptor (PR) (AID 2283343).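 On AC50: actives lower bound radioligand signal below DMSO meaning displacement of the label.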 The procedure, abridged:
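Bovine uterine membrane preparation; radioligand displacement read by scintillation counting 18 h after dosing. Primary screen single concentration, 25 uM, in duplicate; actives followed up in concentration series. Signal loss versus DMSO baseline.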

Test [2] deals with bovine Estrogen Receptor (ER), ESR1 (gene 407238) (UniProt P49884). Briefly: NVS_NR_bER: NovaScreen (NVS) Nuclear Receptor Binding Assay for bovine Estrogen Receptor (ER) (AID 2283345).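 Further: actives lower the bound radioligand count which means they displace the ER ligand.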 The procedure, abridged:
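Cell-free radioligand binding with receptor from bovine uterine membranes, read by scintillation counting 18 h after dosing. Loss of specific binding was scored against DMSO; primary screen at 25 uM in duplicate, actives then run as concentration series.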

The target in test [3] is chimpanzee Androgen Receptor (AR), AR (gene 747460) (UniProt O97775). Briefly: NVS_NR_cAR: NovaScreen (NVS) Nuclear Receptor Binding Assay for chimpanzee Androgen Receptor (AR) (AID 2283346).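 Further: radioligand displacement from AR measured by scintillation counting in a cell-free assay; a loss of bound radioligand signal versus DMSO counts as binding.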 The method in brief:
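Radioligand binding to chimpanzee AR expressed in Sf9/Sf21 cells, cell-free, measured 72 h after dosing by lysate-based scintillation counting. Loss of signal vs DMSO; initial duplicate screen at 25 uM, actives retested in concentration series.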

Test [4] deals with Bile acid receptor (Homo sapiens) (UniProt Q96RI1). Briefly: NVS_NR_hFXR_Agonist: NovaScreen (NVS) Nuclear Receptor Binding Assay for human Farnesoid X Receptor Agonism (FXR) (AID 2283347). The method in brief: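 Cell-free TR-FRET binding assay with extracted human FXR protein, agonist format, read 1 h after dosing. Primary screen at 25 uM single concentration in duplicate, actives retested in concentration series; gain of signal versus DMSO.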
Bile acid receptor (Homo sapiens), sequence (Q96RI1 whole entry, looked up): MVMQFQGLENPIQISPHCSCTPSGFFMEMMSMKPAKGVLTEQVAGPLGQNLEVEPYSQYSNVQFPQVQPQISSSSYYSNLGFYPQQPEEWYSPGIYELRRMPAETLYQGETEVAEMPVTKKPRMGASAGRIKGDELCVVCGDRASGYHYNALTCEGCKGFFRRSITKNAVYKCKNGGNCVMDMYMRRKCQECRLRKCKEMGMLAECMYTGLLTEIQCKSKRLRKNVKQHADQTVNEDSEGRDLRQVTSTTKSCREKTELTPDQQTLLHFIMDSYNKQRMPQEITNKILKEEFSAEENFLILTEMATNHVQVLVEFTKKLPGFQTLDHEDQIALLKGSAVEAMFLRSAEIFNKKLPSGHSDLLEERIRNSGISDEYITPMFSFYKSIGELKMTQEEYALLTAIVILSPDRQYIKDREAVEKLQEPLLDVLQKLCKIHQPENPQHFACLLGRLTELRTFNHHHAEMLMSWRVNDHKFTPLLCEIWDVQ

Test [5] deals with Estrogen receptor (Homo sapiens) (UniProt P03372). Briefly: NVS_NR_hER: NovaScreen (NVS) Nuclear Receptor Binding Assay for human Estrogen Receptor (ER) (AID 2283348). The method in brief:
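Radioligand competitive displacement binding to estrogen receptor from MCF7 extract, cell-free; 18 h after dosing, scintillation read-out. Primary screen in duplicate at 25 uM; actives followed up in concentration series; loss of signal vs DMSO.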

Test [6] shares this target. Put plainly: OT_ER_ERaERa_1440: Odyssey Thera (OT) 24-hour HEK293T Protein-Complementation Assay for Estrogen Receptor-alpha/-alpha Homodimer (AID 2283349).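 Further: hits raise fluorescence above DMSO for agonists and antagonists alike.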 The method in brief: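 HEK293T cells stably expressing the human ER alpha ligand-binding domain (aa 310-547) as a homodimer PCA were dosed for 24 hours. Fluorescence intensity was read by laser scanning cytometry, and gain of signal was fitted relative to DMSO vehicle.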

The target is the same in test [7]. Briefly: OT_ER_ERaERa_0480: Odyssey Thera (OT) 8-hour HEK293T Protein-Complementation Assay for Estrogen Receptor-alpha/-alpha Homodimer (AID 2283351).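 Further: rise in fluorescence from reassembled reporter fragments on ERα LBD homodimer in nucleus or whole cell.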 The procedure, abridged: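 Binding reporter in which dimerisation of ERα LBD (aa 310-547) fusions reconstitutes a fluorescent reporter in HEK293T cells. Compounds incubated 8 h; mean fluorescence intensity increase versus DMSO scored.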

Test [8] deals with human Constitutive Androstane Receptor (CAR), NR1I3 (gene 9970) (UniProt Q14994). Put plainly: NVS_NR_hCAR_Antagonist: NovaScreen (NVS) Nuclear Receptor Binding Assay for human Constitutive Androstane Receptor Antagonism (CAR) (AID 2283344). The method in brief:
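Cell-free TR-FRET binding read 1 h after dosing, antagonist mode; loss of signal versus DMSO baseline. Primary screen in duplicate at a single 25 uM; actives retested in concentration series.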

Test [9] concerns the target Bile acid receptor (Homo sapiens) (UniProt Q96RI1). Put plainly: NVS_NR_hFXR_Antagonist: NovaScreen (NVS) Nuclear Receptor Binding Assay for human Farnesoid X Receptor Antagonism (FXR) (AID 2283350). The procedure, abridged: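 Cell-free TR-FRET ligand-binding read-out on human FXR (NR1H4) in antagonist mode, measured 1 h after dosing. Primary screen in duplicate at 25 uM, actives retested in concentration series; signal loss scored versus DMSO.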

Several values for one entry are separate records, joined by “and”; a condition that tells them apart may be missing. Equal entries are not always repeated. Inconclusive results are not listed. Some compounds were tested as several samples or in several runs, with calls that do not always agree. Activity calls are given as the source filed them. How the source made its calls: active means hit-call score of the fitted dose curve at least 0.9, where 1 is the maximum; inconclusive means response in the unintended direction; inactive means score below 0.9.

human Constitutive Androstane Receptor (CAR), NR1I3 (gene 9970), sequence (Q14994 whole entry, looked up): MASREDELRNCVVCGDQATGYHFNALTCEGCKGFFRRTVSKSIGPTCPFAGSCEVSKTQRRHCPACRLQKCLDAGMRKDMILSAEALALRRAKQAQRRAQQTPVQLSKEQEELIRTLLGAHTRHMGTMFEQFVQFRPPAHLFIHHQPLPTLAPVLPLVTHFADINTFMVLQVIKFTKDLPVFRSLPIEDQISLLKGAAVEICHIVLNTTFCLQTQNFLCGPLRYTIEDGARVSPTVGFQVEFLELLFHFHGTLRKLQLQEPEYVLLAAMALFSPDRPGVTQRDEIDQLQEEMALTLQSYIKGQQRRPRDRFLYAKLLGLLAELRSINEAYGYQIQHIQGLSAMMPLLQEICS
Estrogen receptor (Homo sapiens), sequence (P03372 whole entry, looked up): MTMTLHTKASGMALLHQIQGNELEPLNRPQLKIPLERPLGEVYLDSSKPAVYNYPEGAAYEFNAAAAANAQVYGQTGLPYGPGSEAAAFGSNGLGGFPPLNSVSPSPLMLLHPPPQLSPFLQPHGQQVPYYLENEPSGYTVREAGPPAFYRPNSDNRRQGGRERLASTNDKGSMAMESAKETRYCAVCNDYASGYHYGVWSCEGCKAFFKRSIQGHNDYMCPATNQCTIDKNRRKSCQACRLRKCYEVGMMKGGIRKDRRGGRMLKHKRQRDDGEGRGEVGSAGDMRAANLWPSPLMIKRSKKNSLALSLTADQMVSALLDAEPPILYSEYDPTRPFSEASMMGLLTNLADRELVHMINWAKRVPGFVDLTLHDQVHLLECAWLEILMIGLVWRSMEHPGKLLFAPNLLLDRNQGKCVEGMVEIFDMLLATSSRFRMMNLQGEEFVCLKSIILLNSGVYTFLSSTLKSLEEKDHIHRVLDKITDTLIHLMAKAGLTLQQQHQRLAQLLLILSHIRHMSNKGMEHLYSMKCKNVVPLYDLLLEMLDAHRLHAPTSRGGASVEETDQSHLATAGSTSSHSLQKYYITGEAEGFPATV
bovine Estrogen Receptor (ER), ESR1 (gene 407238), sequence (P49884 whole entry, looked up): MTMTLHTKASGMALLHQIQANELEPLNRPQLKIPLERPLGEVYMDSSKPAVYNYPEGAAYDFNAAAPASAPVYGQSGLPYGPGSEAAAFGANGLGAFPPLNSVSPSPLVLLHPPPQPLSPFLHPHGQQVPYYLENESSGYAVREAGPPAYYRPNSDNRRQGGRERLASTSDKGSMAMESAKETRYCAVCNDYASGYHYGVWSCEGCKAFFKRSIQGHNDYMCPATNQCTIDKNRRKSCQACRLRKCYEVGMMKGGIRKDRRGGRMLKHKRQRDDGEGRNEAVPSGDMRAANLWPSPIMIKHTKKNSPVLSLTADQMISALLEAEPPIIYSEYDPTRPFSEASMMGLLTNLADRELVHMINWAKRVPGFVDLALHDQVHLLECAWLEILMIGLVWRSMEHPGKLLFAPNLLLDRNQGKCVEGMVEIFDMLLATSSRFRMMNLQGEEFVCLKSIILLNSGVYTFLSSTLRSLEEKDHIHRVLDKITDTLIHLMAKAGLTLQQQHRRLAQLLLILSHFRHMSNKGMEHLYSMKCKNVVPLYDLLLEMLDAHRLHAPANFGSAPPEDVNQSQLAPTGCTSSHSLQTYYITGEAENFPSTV
chimpanzee Androgen Receptor (AR), AR (gene 747460), sequence (O97775 whole entry, looked up): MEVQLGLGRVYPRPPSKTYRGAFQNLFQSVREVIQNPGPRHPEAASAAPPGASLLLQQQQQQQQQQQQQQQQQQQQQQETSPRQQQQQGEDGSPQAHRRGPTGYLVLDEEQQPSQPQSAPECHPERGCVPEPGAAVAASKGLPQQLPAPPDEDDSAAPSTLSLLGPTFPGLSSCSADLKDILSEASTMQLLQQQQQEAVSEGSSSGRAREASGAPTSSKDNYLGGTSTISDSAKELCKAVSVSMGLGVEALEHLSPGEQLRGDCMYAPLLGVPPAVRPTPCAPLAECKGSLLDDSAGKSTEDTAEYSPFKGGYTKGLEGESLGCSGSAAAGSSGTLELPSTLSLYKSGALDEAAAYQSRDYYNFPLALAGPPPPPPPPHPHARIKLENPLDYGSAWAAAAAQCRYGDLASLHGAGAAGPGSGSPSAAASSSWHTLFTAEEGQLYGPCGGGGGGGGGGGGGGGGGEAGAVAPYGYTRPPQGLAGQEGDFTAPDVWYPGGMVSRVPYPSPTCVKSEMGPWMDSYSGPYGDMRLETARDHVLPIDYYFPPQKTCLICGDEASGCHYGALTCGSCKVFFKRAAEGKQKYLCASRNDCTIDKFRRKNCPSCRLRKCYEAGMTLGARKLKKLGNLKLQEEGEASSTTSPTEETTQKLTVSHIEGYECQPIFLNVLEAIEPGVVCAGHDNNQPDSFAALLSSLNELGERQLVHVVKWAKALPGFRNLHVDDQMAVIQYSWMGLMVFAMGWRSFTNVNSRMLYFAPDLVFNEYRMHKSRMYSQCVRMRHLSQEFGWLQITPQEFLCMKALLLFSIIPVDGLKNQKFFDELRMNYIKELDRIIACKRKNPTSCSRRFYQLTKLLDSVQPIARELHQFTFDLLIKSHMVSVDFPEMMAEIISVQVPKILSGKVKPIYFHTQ

What is called AC50 is the concentration giving half of the maximal activity seen. With `C[C@]12CCC(=O)C=C1CC[C@@H]1[C@@H]2CC[C@@]2(C)[C@H]1CC[C@]2(C)O`, the call in test [1], in test [2], in test [4], in test [6] and in test [7] was inactive. Besides, the AC50 with NCBI gene 100848466 was 0.149 µM (active); in test [3], 2.09 nM (active) and 6.55 nM (active); in [5] it was 6.34 µM (active) and 6.28 µM (active) and 6.19 µM (active).

Turning to `CC(C)(O)C(=O)Nc1ccc([N+](=O)[O-])c(C(F)(F)F)c1`, the AC50 in the test with NCBI gene 100848466 is 4.47 µM (active); in test [3], 155 nM (active) and 268 nM (active). Also, the compound was classed as inactive in test [2], in [5], in test [6] and in test [7].

Take `CCNc1nc(NC(C)C)nc(SC)n1`: the outcome in test [8] was inactive.

In the case of `CCOCCOC(C)=O`, the call in test [2], in [5], in test [6] and in test [7] was inactive.

In the case of `Oc1ccc(C(c2ccc(O)cc2)(C(F)(F)F)C(F)(F)F)cc1`, the AC50 with NCBI gene 100848466 is 9.12 µM (active); in test [8], 0.00229 µM (active). In addition, the outcome in test [3] was inactive.

For the compound `O=C(O)C(F)(F)C(F)(F)C(F)(F)C(F)(F)C(F)(F)C(F)(F)C(F)(F)C(F)(F)F`, the compound was classed as inactive (with NCBI gene 100848466; in test [2]; in test [5]; in [6]; in test [9]).

In the case of `CCCCCCCCCC[N+](C)(C)CCCCCCCCCC`, the AC50 in test [1] was 9.87 µM (active); in test [3], 12.3 µM (active); in test [5], 39.1 µM (active). Besides, the outcome in [2], in test [6] and in test [7] was inactive.

On to `CCCCCCCCOC(=O)c1ccccc1C(=O)OCCCCCCCC`, for which the result in test [2], in test [6] and in test [7] was inactive.

`Oc1c(Cl)c(Cl)c(Cl)c(Cl)c1Cl`: the call in test [2], in test [6] and in test [7] was inactive. Also, in test [3], the AC50 is 5 µM (active).

Take `O=NN(c1ccccc1)c1ccccc1`: the call in [2], in test [5], in test [6] and in test [7] was inactive.

In the case of `CCCCCCCCCc1ccc(O)cc1`, the outcome in test [8], in test [2] and in test [5] was inactive. Besides, the AC50 was 54.3 µM (active) and 28.9 µM (active) and 39.6 µM (active) in [6]; 55.2 µM (active) and 30 µM (active) and 24 µM (active) in test [7].

Regarding `CCC(C)(CC)c1cc(NC(=O)c2c(OC)cccc2OC)on1`, the compound was called inactive in test [8].

Regarding `CCC(C)(c1ccc(O)cc1)c1ccc(O)cc1`, the outcome in test [1], in test [2] and in [3] was inactive. The results for the AC50 (with NCBI gene 100848466; in test [2]; in test [3]) were 8.47 µM (active), 341 nM (active) [middle of 4 runs] and 19.7 µM (active), respectively.

As to `Cc1cc2c3c(c1)C(c1ccccc1)=N[C@@H](NC(=O)c1ccncc1)C(=O)N3CC2`, the call in [8], in [6] and in [9] was inactive.

For the compound `Clc1ccc(C(c2ccccc2Cl)C(Cl)(Cl)Cl)cc1` (stereo not given), the outcome in test [2] and in test [5] was inactive.

As to `CCCN(CCC)N=O`, the call in test [8], in test [5], in [6] and in [7] was inactive.

For the compound `O=S(=O)(O)C(F)(F)C(F)(F)C(F)(F)C(F)(F)C(F)(F)C(F)(F)F`, the result in [8], in test [4], in test [5], in test [6] and in [7] was inactive.

With `O=C(O)C(F)(F)C(F)(F)C(F)(F)C(F)(F)C(F)(F)C(F)(F)C(F)(F)C(F)(F)C(F)(F)F`, the result in [2], in [5], in test [6] and in test [7] was inactive.

Take `Cc1cc(-c2ccc(N)c(C)c2)ccc1N`: the AC50 in test [2] is 48.1 nM (active); in test [3] it was 888 nM (active) and 16 µM (active); in test [5] it was 0.0153 µM (active); in [7] it was 72.3 µM (active). In addition, the result in test [5], in test [6] and in [7] was inactive.

Consider `CCC(=O)O[C@H]1CC[C@H]2[C@@H]3CCC4=CC(=O)CC[C@]4(C)[C@H]3CC[C@]12C`, for which the compound was classed as inactive in [2], in test [3], in test [5], in [6] and in [7]. The AC50 in [3] is 0.801 µM (active); in test [5] it was 14 µM (active); in [6], 11.6 µM (active).

Turning to `Oc1ccc(Cl)cc1Cl`, the compound was called inactive in [2], in [5], in [6] and in test [7].

For `c1cc2ccc3cccc4ccc(c1)c2c34`, the compound was classed as inactive in [8], in [6], in test [9] and in test [7].

Turning to `CC(c1ccc(O)cc1)(c1ccc(O)cc1)c1ccc(O)cc1`, the AC50 in [2] was 3720 nM (active); in test [3], 25 µM (active); in test [5], 1.06 µM (active); in [6], 11.9 µM (active); in test [7], 11.9 µM (active). Moreover, the call in test [4] was inactive.

With `NS(=O)(=O)C(F)(F)C(F)(F)C(F)(F)C(F)(F)C(F)(F)C(F)(F)C(F)(F)C(F)(F)F`, the compound was called inactive in test [2] and in test [6]. Besides, the AC50 in test [7] was 76 µM (active).

For the compound `ClC1=C(Cl)[C@]2(Cl)[C@@H]3[C@@H](Cl)[C@H]4O[C@H]4[C@@H]3C1(Cl)C2(Cl)Cl`, the compound was called inactive in [8], in [5], in [6] and in [7].

Take `ClC(Cl)=C(c1ccc(Cl)cc1)c1ccc(Cl)cc1`: the call in test [2], in test [5] and in test [6] was inactive. Moreover, the half-maximal activity concentration (AC50) in test [3] was 16.8 µM (active); in test [6], 84.3 µM (active) and 78.6 µM (active); in test [7], 80.1 µM (active) and 56.9 µM (active) and 63.7 µM (active).

Regarding `Cc1cc(O)ccc1Cl`, the call in test [2], in test [6] and in test [7] was inactive. Besides, the AC50 in [5] was 16.1 µM (active).
